Compound activity from PubChem BioAssay.
Pf apPOL inh = Pf-apPOL DNA polymerase inhibition | Recombinant Pf-apPOL, molecular beacon fluorescence, 1.5 h | 0.25% of 210,000 active | inhibition, % at 10 µM
mHTT CaM bind = inhibitors of human mutant huntingtin-calmodulin interaction; inhibition, % at 15 µM; P42858; 3.6% of 190,000 active; AlphaScreen His-mHTT/GST-CaM binding, luminescence;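 further: 0% = both proteins with DMSO and 100% = one protein alone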
Target sequence (P42858 whole entry, looked up, stated change not applied): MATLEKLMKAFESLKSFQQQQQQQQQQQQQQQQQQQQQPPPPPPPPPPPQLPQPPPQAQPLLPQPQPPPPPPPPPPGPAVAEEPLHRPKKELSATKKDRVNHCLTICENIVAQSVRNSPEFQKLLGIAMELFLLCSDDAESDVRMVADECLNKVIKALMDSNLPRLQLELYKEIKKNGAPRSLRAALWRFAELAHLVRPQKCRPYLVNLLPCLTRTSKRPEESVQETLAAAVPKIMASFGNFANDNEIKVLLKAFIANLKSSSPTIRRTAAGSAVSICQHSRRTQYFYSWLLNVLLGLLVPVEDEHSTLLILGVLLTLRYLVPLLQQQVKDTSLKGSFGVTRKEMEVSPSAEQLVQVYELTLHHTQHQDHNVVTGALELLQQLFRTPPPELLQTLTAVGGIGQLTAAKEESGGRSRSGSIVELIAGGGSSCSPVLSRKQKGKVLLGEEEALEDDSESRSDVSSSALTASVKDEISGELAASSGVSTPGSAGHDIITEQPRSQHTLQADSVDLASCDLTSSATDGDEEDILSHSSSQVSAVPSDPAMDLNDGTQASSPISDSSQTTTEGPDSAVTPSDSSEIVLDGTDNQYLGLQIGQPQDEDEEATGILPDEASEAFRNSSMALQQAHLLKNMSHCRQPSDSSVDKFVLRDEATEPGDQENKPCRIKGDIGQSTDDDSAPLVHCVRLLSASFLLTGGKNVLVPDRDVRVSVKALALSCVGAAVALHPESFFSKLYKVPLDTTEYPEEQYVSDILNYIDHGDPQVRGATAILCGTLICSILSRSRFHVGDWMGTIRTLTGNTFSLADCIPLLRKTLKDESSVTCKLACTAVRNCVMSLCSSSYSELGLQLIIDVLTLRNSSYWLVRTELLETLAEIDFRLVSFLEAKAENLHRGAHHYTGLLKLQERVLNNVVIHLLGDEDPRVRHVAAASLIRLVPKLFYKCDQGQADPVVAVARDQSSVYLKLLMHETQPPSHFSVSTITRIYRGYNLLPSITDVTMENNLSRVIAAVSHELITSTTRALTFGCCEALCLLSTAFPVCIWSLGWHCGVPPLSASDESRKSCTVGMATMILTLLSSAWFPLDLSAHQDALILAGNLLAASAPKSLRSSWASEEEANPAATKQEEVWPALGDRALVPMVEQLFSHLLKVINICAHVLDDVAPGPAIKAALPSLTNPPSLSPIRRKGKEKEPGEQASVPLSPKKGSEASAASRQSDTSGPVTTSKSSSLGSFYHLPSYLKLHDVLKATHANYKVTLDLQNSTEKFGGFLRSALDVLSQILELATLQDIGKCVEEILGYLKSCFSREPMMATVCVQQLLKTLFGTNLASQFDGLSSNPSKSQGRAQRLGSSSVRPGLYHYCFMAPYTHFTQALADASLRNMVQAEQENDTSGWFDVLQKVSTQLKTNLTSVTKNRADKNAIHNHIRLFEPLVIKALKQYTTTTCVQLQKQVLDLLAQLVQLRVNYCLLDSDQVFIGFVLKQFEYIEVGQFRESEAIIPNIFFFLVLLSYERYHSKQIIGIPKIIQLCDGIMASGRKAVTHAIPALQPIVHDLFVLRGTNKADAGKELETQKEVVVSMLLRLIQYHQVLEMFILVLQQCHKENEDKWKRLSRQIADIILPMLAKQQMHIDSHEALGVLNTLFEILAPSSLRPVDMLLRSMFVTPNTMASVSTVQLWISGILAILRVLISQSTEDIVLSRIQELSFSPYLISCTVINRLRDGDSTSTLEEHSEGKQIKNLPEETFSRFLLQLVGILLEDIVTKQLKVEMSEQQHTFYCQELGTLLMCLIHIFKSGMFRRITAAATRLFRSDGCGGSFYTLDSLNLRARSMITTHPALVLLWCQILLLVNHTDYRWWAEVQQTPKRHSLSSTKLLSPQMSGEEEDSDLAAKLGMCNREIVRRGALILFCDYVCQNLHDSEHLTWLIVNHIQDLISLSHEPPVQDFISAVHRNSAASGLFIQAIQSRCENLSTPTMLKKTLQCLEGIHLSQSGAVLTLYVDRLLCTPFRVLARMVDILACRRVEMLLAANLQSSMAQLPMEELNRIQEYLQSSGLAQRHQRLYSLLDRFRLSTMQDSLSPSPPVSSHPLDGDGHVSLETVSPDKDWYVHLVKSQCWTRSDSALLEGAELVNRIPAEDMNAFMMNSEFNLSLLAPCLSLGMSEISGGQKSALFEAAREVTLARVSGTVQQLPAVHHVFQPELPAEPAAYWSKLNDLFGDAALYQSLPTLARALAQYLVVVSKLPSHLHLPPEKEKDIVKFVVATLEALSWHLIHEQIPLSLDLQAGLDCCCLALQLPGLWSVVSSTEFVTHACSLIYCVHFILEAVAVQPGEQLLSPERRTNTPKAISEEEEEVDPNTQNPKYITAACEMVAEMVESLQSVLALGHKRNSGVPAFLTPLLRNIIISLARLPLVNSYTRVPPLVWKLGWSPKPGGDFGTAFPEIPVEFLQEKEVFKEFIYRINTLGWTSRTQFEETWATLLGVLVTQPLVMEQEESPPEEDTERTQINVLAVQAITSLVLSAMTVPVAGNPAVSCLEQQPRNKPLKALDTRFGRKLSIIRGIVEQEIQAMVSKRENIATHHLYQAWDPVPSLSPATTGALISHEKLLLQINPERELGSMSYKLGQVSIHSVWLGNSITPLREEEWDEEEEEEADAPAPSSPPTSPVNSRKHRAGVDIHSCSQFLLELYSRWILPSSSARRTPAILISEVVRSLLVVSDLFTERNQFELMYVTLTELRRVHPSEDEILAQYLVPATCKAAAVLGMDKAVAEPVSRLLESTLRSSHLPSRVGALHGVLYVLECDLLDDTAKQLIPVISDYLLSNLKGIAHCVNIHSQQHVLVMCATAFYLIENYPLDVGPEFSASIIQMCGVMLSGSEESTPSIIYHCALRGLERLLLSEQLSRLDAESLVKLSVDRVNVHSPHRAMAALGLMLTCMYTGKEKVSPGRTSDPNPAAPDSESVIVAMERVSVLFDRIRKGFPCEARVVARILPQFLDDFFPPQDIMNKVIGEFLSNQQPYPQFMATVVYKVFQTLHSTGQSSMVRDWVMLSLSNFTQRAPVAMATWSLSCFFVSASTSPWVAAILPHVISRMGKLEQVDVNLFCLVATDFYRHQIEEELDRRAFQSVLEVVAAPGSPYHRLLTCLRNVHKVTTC
* hit, by the source's call; . = no result shown; + = active, no number; ! = not active in a repeat. The full list was thinned out, with hits kept by preference. No stated cut-off is given here; in the data, active means inhibition above about 50%; inactive means the rest.

SMILES	Pf apPOL inh	mHTT CaM bind
NCCCN1CCCCCC1	-3	2
CN(CC(=O)N1CCC(Cc2ccccc2)CC1)S(=O)(=O)c1ccc(Br)cc1	0	-2
COc1ccc(NC(C)=O)cc1NC(=O)c1sc2nc(-c3ccccc3)cn2c1C	-3	52*
Oc1ccc(Cl)cc1C1CC(c2ccc(Cl)cc2)=NC2(CCNCC2)N1 (centres undefined)	-6	66*
COc1ccc(-c2ccc3nc(N4CCC(C(=O)NC(C)C)CC4)sc3n2)cc1	-5	14
CC(=O)NC(c1ccc(C)cc1)c1cc(Cl)c2cccnc2c1O (centres undefined)	2	100*!
COc1ccc(CCC(=O)NCC2CCN(C(=O)NC(C)(C)C)CC2)cc1	-5	-9
COc1cc(OC)c(OC)cc1CNc1sc2c(c1C(=O)Nc1ccccc1OC)CCC2	-15	53*
O=C(c1ccc2nsnc2c1)N1CCN(Cc2nc(-c3ccc(F)cc3)cs2)CC1	-14	-6
COc1ccc(CCN2CC(=O)N3CCCC(C4=CC(=O)C=CC4=O)=C3C2=O)cc1OC	2	21
COc1ccc(-n2nc(C(=O)N3CCCC3)c3ccccc3c2=O)c(OC)c1	3	-12
COc1ccc(CN[C@H]2CCC23CCC(C)CC3)cc1 (some centres undefined)	-1	-9
Cc1ccc(/C=c2\sc3nc(-c4ccc(C)cc4)nn3c2=O)cc1	-12	0
O=C(NCC1COC2(CCCCC2)O1)C(=O)NC1CCCCCC1 (centres undefined)	1	1
COc1ccc(N2CCN(C(=O)c3ccc4c(c3)N(C)C(=O)C3CCCCN43)CC2)cc1 (centres undefined)	-1	7
CCn1ccc2oc(C)c(C(=O)N3CCN(C4CCCCC4)CC3)c2c1=O	1	18
S=c1[nH]nc(-c2ccccn2)n1/N=C/c1cccnc1	.	+
CN(C)c1ccc(NC(=O)c2ccc(Br)cc2)cc1	7	7
Cc1ccc(C)c(NC(=O)CN2CCC3(CC2)N=C(c2ccccc2)C(=O)N3)c1	-3	7
C=CCN1C(=O)NC(=O)/C(=C/c2ccc(-c3ccc([N+](=O)[O-])cc3C)o2)C1=O	3	5
CCN(CC)CCNC1CCCc2c1[nH]c1ccc(C)cc21 (centres undefined)	-2	19
O=C(COc1ccccc1[N+](=O)[O-])Nc1ccc(N2CCCC2)cc1	54*	34
Cc1ccccc1C(=O)N1CCC(COc2ccccc2C(=O)N2CCCC2)CC1	-2	3
CCOC(=O)CSc1nnc(NC(=O)c2cccc(Br)c2)s1	-4	-17
COc1cccc(NC(=O)N2CCN(Cc3nc4cccnc4n3-c3ccccc3)CC2)c1	0	5
SMILES	Pf apPOL inh	mHTT CaM bind
COc1ccccc1-c1nc(C2CCN(C(=O)c3cc4ccccc4[nH]3)CC2)no1	5	100*
COc1ccc(OC)c(NC(=O)Cn2nc3c(cc2=O)CC(C)CC3)c1 (centres undefined)	0	12
CC1=NOC(=O)/C1=C/c1ccc(-c2ccc3c(c2)COC3=O)o1	-5	-1
O=C1NC(c2ccc(O)cc2)Nc2sc3c(c21)CCCC3 (centres undefined)	-1	57*
Cn1c2ccc([N+](=O)[O-])cc2c2nc3ccccc3nc21	-4	6
CCN(CC)S(=O)(=O)c1ccc(-c2csc(=Nc3cccc(C)c3)n2CCCO)cc1	0	64*
O=C(CN1C(=O)/C(=C/c2ccc(Cl)cc2)Sc2ccccc21)N1CCOCC1	-7	13
Cn1ccc(C(=O)Nc2sccc2C(N)=O)n1	-9	0
COc1ccc(Cl)cc1NC(=O)N1CCn2cccc2C1Cc1ccccc1 (centres undefined)	-2	62*
C=CCSc1nnc2c(n1)OC(/C=C/c1ccco1)Nc1ccc(Br)cc1-2 (centres undefined)	1	87*
N#CC(NCc1ccccc1Cl)=C(C#N)NCc1c(F)cccc1Cl	-3	.
Clc1ccc2c(c1)SS(Cl)=N2 (centres undefined)	.	55*
O=C(Nc1ccc(Cl)cc1)N(Cc1cccnc1)Cc1ccccc1Cl	-14	2
COCOCCn1cc(CN2CCS(=O)(=O)N(Cc3ccc(-c4ccccc4)cc3)C(C)C2=O)nn1 (centres undefined)	6	59*
O=C(NCc1ccc(Cl)cc1)c1ccc(N2CCNC(c3ccccc3)C2)nc1 (centres undefined)	5	16
Cn1cc(C2=CCN(C(=O)NC3CCCC3)CC2)c2cccnc21	-1	20
O=C(Nc1nc(-c2ccccn2)cs1)c1ccccc1[N+](=O)[O-]	-131	100*
CCOC(=O)c1ccc(Oc2c(C)oc3c4c(ccc3c2=O)OCN(CCOC)C4)cc1	-2	5
O=[N+]([O-])c1ccc(NC(c2ccco2)c2ccc3cccnc3c2O)cc1 (centres undefined)	-5	100*
CC(NS(=O)(=O)c1c(Cl)cccc1Cl)C(=O)O (centres undefined)	-3	-4
Cc1cc(C)c2c(C)nn(C)c2n1	7	1
Nc1nc(O)c(C2=c3cc(F)ccc3=NC2=O)s1	4	81*
O=c1sc2ccccc2c(Nc2ccc([N+](=O)[O-])cc2)c1[N+](=O)[O-]	.	25
CCC(CC)C(=O)Nc1c2c(nn1-c1ccc(C)cc1)CSC2	-5	-1
CN(C)C=CC(=O)c1cccs1	-4	.
SMILES	Pf apPOL inh	mHTT CaM bind
N#CC1=C(N)Oc2cc(O)ccc2C1c1ccc(Cl)c(Cl)c1 (centres undefined)	-6	100*
Cc1ncsc1CN1CCC(c2nc(-c3ccccc3)no2)C1 (centres undefined)	0	18
O=c1[nH]c2ccccc2c(=O)n1Cc1ccccc1	-7	-4
COc1ccccc1-n1c(SCC(=O)NC2CCCCNC2=O)nc2[nH]ncc2c1=O (centres undefined)	-5	3
Cc1ccc(C2=NN(C(=O)CN3CCOCC3)C(c3ccc(F)cc3)C2)cc1 (centres undefined)	-6	28
CC(/C=C1\SC(=S)N(CC(=O)O)C1=O)=C\c1ccccc1	-2	.
COc1ccccc1C1C=C(c2ccc(Br)cc2)Nc2ncnn21 (centres undefined)	-8	41
N#C/C(=C\c1ccc(-c2ccc(Cl)c(Cl)c2)o1)c1[nH]nc(N)c1C#N	-7	95*
Cc1ccccc1Nc1nccc(C2CCCN(C(=O)c3ccsc3)C2)n1 (centres undefined)	-5	12
Cc1cc(=O)n2[nH]cc(C(=O)NCc3ccccc3)c2n1	-11	5
CC(C)(C)n1nc2c(c1NC(=O)COc1ccc(Cl)cc1)CSC2	6	57*
Cc1ccc(C(Nc2cccc(C)n2)c2ccc3cccnc3c2O)cc1 (centres undefined)	2	98*
CCOc1ccccc1C(=O)N1CCC(COc2ccccc2C(=O)N2CCCC2)CC1	-1	-2
COc1ccc(Cl)cc1S(=O)(=O)NCCC1CCN(C(=O)c2ccccc2)CC1	-3	77*
O=C1NC(c2cccs2)Nc2sc3c(c21)CCCC3 (centres undefined)	-2	7
COc1ccc(C)cc1N1CCN(C(=O)c2ccc(Cl)cc2)C(C)C1=O (centres undefined)	0	13
